# Measured values published in publication PMC7862700, “An all-to-all approach to the identification of sequence-specific readers for epigenetic DNA modifications on cytosine”.
# Experiments:
# Test in all cases: DAPPL (digital affinity profiling via proximity ligation, sequencing); 10 mM Tris-HCl pH 7.5, 50 mM NaCl, 1 mM DTT, 4% glycerol, room temperature, 30 min; GST-TFs on glutathione beads, 16-mer random dsDNA library, 0.1% formaldehyde crosslink after washing; high values mean tight binding
# Settings in all cases: protein: recombinant; tags: N-terminal GST; dsDNA, one strand shown
# ELK4 = target: T1, ELK4 (Homo sapiens, UniProt P28324-2 1-405)
# T1 sequence: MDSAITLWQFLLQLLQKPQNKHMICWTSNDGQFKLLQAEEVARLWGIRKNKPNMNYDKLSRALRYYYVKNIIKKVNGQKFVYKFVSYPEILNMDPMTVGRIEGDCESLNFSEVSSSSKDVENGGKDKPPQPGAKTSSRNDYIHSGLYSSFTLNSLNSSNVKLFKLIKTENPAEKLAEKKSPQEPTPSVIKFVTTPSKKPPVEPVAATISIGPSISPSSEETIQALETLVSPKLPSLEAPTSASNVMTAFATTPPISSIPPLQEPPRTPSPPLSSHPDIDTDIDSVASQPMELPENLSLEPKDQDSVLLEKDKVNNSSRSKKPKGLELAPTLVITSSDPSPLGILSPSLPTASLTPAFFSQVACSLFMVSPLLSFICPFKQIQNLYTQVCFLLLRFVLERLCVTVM
# How it was run: (§1)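 Yeast served to express human transcription factors as GST fusions, which were then captured on glutathione beads and labelled with DNA barcodes. Pooled with a tag-only sample, they were incubated with 200 nmole of a 16-mer random double-stranded DNA library for 30 min at room temperature in Tris/NaCl/DTT/glycerol buffer, washed, crosslinked with 0.1% formaldehyde, ligated by proximity, amplified by PCR and sequenced. Dividing each hexamer's read frequency for a factor by its frequency for the tag-only sample gives the binding signal.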
# ETV2 = target: T2, ETV2 (Homo sapiens, UniProt O00321 1-342)
# T2 sequence: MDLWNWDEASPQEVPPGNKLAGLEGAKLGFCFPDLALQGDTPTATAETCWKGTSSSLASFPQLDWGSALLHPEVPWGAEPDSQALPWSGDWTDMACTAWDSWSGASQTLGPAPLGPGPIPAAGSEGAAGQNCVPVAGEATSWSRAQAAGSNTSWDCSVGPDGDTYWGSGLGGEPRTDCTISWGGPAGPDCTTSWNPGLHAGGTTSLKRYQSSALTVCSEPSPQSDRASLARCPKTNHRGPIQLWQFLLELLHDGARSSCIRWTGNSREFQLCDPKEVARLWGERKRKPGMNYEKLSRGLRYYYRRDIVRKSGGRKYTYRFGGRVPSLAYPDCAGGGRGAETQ
# How it was run: as §1
# ELF3 = target: T3, ELF3 (Homo sapiens, UniProt P78545 1-371)
# T3 sequence: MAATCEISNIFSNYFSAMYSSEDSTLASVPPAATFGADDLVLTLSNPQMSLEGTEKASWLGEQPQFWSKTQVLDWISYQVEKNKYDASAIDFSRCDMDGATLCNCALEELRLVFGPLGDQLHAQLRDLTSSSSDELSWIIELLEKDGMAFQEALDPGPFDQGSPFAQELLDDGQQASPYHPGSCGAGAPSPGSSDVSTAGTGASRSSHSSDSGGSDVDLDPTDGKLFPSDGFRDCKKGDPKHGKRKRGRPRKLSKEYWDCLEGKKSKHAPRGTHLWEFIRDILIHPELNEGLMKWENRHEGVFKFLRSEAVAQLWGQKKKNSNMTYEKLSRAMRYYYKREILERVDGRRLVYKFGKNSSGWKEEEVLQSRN
# How it was run: as §1
# ETV1 = ETV1 (Homo sapiens, UniProt P50549 1-477)
# Chain of ETV1 (P50549 whole entry): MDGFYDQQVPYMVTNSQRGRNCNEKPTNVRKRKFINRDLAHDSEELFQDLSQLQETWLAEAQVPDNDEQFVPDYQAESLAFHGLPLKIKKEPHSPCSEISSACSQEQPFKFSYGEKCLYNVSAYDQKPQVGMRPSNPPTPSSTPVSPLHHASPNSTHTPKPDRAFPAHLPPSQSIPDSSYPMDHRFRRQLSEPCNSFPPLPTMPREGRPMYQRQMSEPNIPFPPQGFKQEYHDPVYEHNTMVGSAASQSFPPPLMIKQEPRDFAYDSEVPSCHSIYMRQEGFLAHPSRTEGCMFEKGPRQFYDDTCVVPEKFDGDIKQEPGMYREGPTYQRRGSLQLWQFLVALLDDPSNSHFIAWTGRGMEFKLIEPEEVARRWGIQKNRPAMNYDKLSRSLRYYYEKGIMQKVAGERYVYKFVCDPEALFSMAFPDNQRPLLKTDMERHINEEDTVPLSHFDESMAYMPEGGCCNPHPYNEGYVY
# How it was run: as §1
# ERF = target: T4, ERF (Homo sapiens, UniProt P50548 1-548)
# T4 sequence: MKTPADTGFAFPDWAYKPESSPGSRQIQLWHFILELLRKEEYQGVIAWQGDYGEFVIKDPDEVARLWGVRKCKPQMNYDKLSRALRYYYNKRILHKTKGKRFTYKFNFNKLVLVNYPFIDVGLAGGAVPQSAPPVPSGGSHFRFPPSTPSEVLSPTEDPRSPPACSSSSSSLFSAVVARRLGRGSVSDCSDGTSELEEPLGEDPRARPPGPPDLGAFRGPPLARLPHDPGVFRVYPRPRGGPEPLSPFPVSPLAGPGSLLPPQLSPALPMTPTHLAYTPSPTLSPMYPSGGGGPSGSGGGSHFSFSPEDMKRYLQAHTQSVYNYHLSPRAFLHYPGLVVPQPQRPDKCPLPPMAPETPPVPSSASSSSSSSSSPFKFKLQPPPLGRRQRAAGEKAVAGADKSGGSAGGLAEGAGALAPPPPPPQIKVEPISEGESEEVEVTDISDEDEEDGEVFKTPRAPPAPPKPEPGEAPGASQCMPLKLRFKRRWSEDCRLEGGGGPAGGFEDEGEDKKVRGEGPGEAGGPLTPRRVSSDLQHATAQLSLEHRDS
# How it was run: as §1
# ETV3L = target: T5, ETV3L (Homo sapiens, UniProt Q6ZN32 1-361)
# T5 sequence: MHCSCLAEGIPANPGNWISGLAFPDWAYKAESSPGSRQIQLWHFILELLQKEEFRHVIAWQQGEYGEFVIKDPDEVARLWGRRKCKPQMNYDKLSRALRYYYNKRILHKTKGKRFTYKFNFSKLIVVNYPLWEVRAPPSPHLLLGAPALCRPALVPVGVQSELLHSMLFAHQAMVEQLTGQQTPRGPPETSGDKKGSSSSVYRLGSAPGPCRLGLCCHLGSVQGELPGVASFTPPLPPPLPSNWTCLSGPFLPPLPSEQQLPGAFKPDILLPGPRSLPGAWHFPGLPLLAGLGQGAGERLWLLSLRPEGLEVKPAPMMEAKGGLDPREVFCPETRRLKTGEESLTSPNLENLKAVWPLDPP
# How it was run: as §1
# ETS2 = target: T6, ETS2 (Homo sapiens, UniProt P15036 1-469)
# T6 sequence: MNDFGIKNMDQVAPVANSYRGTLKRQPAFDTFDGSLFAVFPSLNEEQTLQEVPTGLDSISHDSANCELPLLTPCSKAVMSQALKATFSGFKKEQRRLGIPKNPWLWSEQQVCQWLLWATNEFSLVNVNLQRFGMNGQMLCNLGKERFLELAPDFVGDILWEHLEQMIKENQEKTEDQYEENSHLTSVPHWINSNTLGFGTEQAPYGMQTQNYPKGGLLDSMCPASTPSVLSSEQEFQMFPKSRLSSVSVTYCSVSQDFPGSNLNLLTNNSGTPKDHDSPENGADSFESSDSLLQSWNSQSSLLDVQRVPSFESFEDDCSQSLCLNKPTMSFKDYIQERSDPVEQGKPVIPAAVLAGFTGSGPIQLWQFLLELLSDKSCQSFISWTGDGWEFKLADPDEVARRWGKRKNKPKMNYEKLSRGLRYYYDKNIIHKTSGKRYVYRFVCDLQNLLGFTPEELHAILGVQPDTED
# How it was run: as §1
# ETV7 = target: T7, ETV7 (Homo sapiens, UniProt Q9Y603 1-341)
# T7 sequence: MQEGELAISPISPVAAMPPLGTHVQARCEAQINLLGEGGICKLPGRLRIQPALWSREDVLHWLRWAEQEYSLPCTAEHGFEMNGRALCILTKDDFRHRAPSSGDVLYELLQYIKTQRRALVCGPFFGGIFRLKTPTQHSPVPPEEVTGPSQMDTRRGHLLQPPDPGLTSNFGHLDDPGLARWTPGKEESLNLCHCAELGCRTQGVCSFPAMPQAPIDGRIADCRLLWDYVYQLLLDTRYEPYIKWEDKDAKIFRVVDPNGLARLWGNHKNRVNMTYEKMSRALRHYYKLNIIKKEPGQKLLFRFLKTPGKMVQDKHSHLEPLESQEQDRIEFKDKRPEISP
# How it was run: as §1
# ETV3 = target: T8, ETV3 (Homo sapiens, UniProt P41162-2 1-143)
# T8 sequence: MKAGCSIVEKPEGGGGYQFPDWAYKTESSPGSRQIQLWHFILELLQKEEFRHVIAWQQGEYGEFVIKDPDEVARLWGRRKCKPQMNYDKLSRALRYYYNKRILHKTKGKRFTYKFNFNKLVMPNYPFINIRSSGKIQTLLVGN
# How it was run: as §1
# ETV6 = ETV6 (Homo sapiens, UniProt P41212 1-452)
# Chain of ETV6 (P41212 whole entry): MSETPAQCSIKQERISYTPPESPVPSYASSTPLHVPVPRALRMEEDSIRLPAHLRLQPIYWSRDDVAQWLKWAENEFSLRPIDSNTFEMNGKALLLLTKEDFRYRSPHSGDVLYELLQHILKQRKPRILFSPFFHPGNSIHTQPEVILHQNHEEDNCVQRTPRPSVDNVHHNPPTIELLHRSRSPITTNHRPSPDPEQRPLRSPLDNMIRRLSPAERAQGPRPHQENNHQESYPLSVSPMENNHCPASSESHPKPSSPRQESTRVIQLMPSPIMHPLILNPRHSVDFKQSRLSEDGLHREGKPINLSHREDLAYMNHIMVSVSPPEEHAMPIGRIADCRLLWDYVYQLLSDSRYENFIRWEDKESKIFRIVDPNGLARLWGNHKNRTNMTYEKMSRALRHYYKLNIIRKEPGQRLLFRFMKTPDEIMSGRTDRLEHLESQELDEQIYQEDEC
# How it was run: as §1
sequence,measurement,setting,value
ATAAGA,binding signal,ELK4,"1.11 fold enrichment (6-mer frequency, TF over GST control)"
same,binding signal,ETV2,"1.03 fold enrichment (6-mer frequency, TF over GST control)"
same,binding signal,ELF3,"1.04 fold enrichment (6-mer frequency, TF over GST control)"
same,binding signal,ETV1,"1.1 fold enrichment (6-mer frequency, TF over GST control)"
same,binding signal,ERF,"1.14 fold enrichment (6-mer frequency, TF over GST control)"
same,binding signal,ETV3L,"1.05 fold enrichment (6-mer frequency, TF over GST control)"
same,binding signal,ETS2,"1.09 fold enrichment (6-mer frequency, TF over GST control)"
same,binding signal,ETV7,"1.04 fold enrichment (6-mer frequency, TF over GST control)"
same,binding signal,ETV3,"1.07 fold enrichment (6-mer frequency, TF over GST control)"
same,binding signal,ETV6,"1.07 fold enrichment (6-mer frequency, TF over GST control)"
